Laboratory results published in PubChem BioAssay (NCATS).
Inconclusive results are not listed. The source made the active and inactive calls. Calls come from the whole dose curve; as a rule, active = well fitted curve in the direction sought with a large enough effect; inconclusive = small, poorly fitted or top-dose-only effect, or another doubt; inactive = no such curve, though single readings can be large; an effect the other way counts as inactive or inconclusive.

Assays:
[1] = Quantitative High-Throughput drug screen in 47 multiple myeloma cell lines against the NCATS MIPE library collection: ARD_JJKsccE7 cell viability assay (AID 1918929; note: potency is the fitted concentration of half-maximal effect)
Procedure, shortened: (§1)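 Myeloma cell lines, 500 cells per well, exposed to MIPE 4.0 library compounds for 48 h at 37C, 5% CO2. Viability from ATP by CellTiter-Glo luminescence; normalised to DMSO (100%) and media-only (0%) wells.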

[2] = Quantitative High-Throughput drug screen in 47 multiple myeloma cell lines against the NCATS MIPE library collection: JIM3_ECACC cell viability assay (AID 1918963; note: nearly all actives have a fitted effect of over 35% in size)
Procedure, shortened: (§2)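 Inhibition of cell viability is measured here. Each line was plated at 500 cells per well, treated with MIPE 4.0 drugs, kept 48 hours at 37C, then assayed for ATP content by CellTiter-Glo luminescence.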

[3] = Quantitative High-Throughput drug screen in 47 multiple myeloma cell lines against the NCATS MIPE library collection: JIM1_ECACC cell viability assay (AID 1918964)
Procedure, shortened: as §1

[4] = Quantitative High-Throughput drug screen in 47 multiple myeloma cell lines against the NCATS MIPE library collection: H1112_PLB cell viability assay (AID 1918967; note: nearly all actives have a fitted effect of over 30% in size; note: potency is the fitted concentration of half-maximal effect)
Procedure, shortened: as §1

[5] = Quantitative High-Throughput drug screen in 47 multiple myeloma cell lines against the NCATS MIPE library collection: KMS27_JCRB cell viability assay (AID 1918970); note: nearly all actives have a fitted effect of over 30% in size; note: potency is the fitted concentration of half-maximal effect
Procedure, shortened: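 CellTiter-Glo luminescence after 48 h drug exposure at 37 °C; 500 cells/well, 1536-well format, pin-tool compound addition; DMSO = 100%, media-only = 0% viability.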

[6] = Quantitative High-Throughput drug screen in 47 multiple myeloma cell lines against the NCATS MIPE library collection: KMS12PE_JCRB cell viability assay (AID 1918972); note: nearly all actives have a fitted effect of over 30% in size
Procedure, shortened: (§3)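 qHTS of the MIPE 4.0 collection: 500 myeloma cells/well, 48 h drug exposure at 37C in 5% CO2, then CellTiter-Glo for 5 min at room temperature before luminescence reading.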

[7] = Quantitative High-Throughput drug screen in 47 multiple myeloma cell lines against the NCATS MIPE library collection: KMS21BM_JCRB cell viability assay (AID 1918974); conditions: ATP luminescence, 48 h; viability: at 45.8 µM (top of the series) unless noted
Procedure, shortened: as §1

[8] = Quantitative High-Throughput drug screen in 47 multiple myeloma cell lines against the NCATS MIPE library collection: KMS26_JCRB cell viability assay (AID 1918975); note: nearly all actives have a fitted effect of over 45% in size
Procedure, shortened: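 Myeloma cells (500 per well) were exposed to MIPE 4.0 compounds by pin transfer and incubated 48 hours at 37C, 5% CO2. Viability was read as ATP by CellTiter-Glo luminescence, normalised to DMSO (100%) and media-only (0%) wells.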

[9] = Quantitative High-Throughput drug screen in 47 multiple myeloma cell lines against the NCATS MIPE library collection: MOLP8_DSMZ cell viability assay (AID 1918977); note: nearly all actives have a fitted effect of over 45% in size
Procedure, shortened: (§4)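 Viability after 48 h drug exposure was measured as ATP-dependent luminescence. Cells, 500 per well, sat at 37 °C under 5% CO2; DMSO wells set 100%, media-only wells 0%.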

[10] = Quantitative High-Throughput drug screen in 47 multiple myeloma cell lines against the NCATS MIPE library collection: NCIH929_DSMZ cell viability assay (AID 1918978); note: nearly all actives have a fitted effect of over 35% in size; note: potency is the fitted concentration of half-maximal effect
Procedure, shortened: as §4

[11] = Quantitative High-Throughput drug screen in 47 multiple myeloma cell lines against the NCATS MIPE library collection: INA6_PLB cell viability assay (AID 1918965; note: nearly all actives have a fitted effect of over 55% in size; note: potency is the fitted concentration of half-maximal effect)
Procedure, shortened: as §3

[12] = Quantitative High-Throughput drug screen in 47 multiple myeloma cell lines against the NCATS MIPE library collection: Karpas25_ECACC cell viability assay (AID 1918968; note: nearly all actives have a fitted effect of over 35% in size; note: potency is the fitted concentration of half-maximal effect)
Procedure, shortened: as §1

[13] = Quantitative High-Throughput drug screen in 47 multiple myeloma cell lines against the NCATS MIPE library collection: Karpas620_DSMZ cell viability assay (AID 1918959); note: nearly all actives have a fitted effect of over 30% in size
Procedure, shortened: as §2

[14] = Quantitative High-Throughput drug screen in 47 multiple myeloma cell lines against the NCATS MIPE library collection: KMM1_JCRB cell viability assay (AID 1918960); note: nearly all actives have a fitted effect of over 30% in size
Procedure, shortened: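 ATP readout (CellTiter-Glo), 48 h drug incubation, 37 °C/5% CO2, 500 cells per well; normalisation to DMSO (100%) and media-only (0%) controls.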

[15] = Quantitative High-Throughput drug screen in 47 multiple myeloma cell lines against the NCATS MIPE library collection: KHM11_PLB cell viability assay (AID 1918962); note: nearly all actives have a fitted effect of over 35% in size
Procedure, shortened: as §2

[16] = Quantitative High-Throughput drug screen in 47 multiple myeloma cell lines against the NCATS MIPE library collection: KMS20_JCRB cell viability assay (AID 1918973); note: potency is the fitted concentration of half-maximal effect; nearly all actives have a fitted effect of over 45% in size
Procedure, shortened: as §1

[17] = Quantitative High-Throughput drug screen in 47 multiple myeloma cell lines against the NCATS MIPE library collection: Karpas417_ECACC cell viability assay (AID 1918961); conditions: Karpas417 myeloma viability, CellTiter-Glo ATP luminescence, 48 h; viability (% of DMSO): at 45.8 µM (top of the series); note: potency is the fitted concentration of half-maximal effect
Procedure, shortened: as §3

Measured: Potency

CC(C)(S)[C@@H](N)C(=O)O
inactive: [1] | [2] | [3] | [4] | [5] | [6] | [7] | [8] | [9] | [10]

O=C1c2ccccc2-c2n[nH]c3cccc1c23
inactive: [2] | [4]
active: [1] 1.18 µM | [11] 20.9 µM | [5] 2.96 µM

CCOc1cc(CC(=O)N[C@@H](CC(C)C)c2ccccc2N2CCCCC2)ccc1C(=O)O
inactive: [1] | [2] | [11] | [4] | [12] | [10]

O=P(O)(O)C(O)(Cn1ccnc1)P(=O)(O)O
inactive: [13] | [14] | [15] | [2] | [4] | [5] | [6] | [8] | [9] | [10]

CN(c1nccc(=O)[nH]1)C1CCN(c2nc3ccccc3n2Cc2ccc(F)cc2)CC1
active: [11] 23.5 µM | [4] 23.5 µM | [12] 11.8 µM | [16] 6.62 µM | [10] 13.2 µM
inactive: [1] | [14] | [6] | [9]

Clc1ccc(C(Cn2ccnc2)OCc2ccsc2Cl)c(Cl)c1 (configuration not stated)
active: [17] 18.7 µM

Nc1nc(OCc2ccccc2)c2[nH]cnc2n1
active: [17] 16.6 µM
